# Data: the supplement of paper PMC8728848
# This excerpt belongs to a sample that is enriched for the strongest signals.
# Columns and labels:
# Experiment in all cases: glycan array binding signal (z-score within array); higher = stronger binding
# Conditions in all cases: glycan notation: IUPAC condensed, linker removed
# [1] = target: GlcA3S(b1-3)Gal(b1-4)GlcNAc(b1-2)Man
# Procedure, shortened: (§1)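 The binding signal is a Z-score computed within each array. Data were drawn from 3228 arrays in the Consortium for Functional Glycomics database, restricted to those with a known protein sequence. Scores were averaged over arrays of the same protein sequence at different concentrations or buffers, and over linkers, and negative values can be taken as non-binding.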
# [2] = target: GlcNAc(a1-4)Gal(b1-3)GlcNAc
# Procedure, shortened: as §1
# [3] = target: GlcNAc(b1-2)[GlcNAc(b1-4)]Man(a1-3)[GlcNAc(b1-2)Man(a1-6)]Man(b1-4)GlcNAc(b1-4)GlcNAc
# Procedure, shortened: as §1
# [4] = target: GlcNAc(b1-3)Gal(b1-3)GalNAc
# Procedure, shortened: as §1
# [5] = target: GlcNAc(b1-3)Gal(b1-4)GlcNAc(b1-3)Gal(b1-4)GlcNAc(b1-2)Man(a1-3)[GlcNAc(b1-3)Gal(b1-4)GlcNAc(b1-3)Gal(b1-4)GlcNAc(b1-2)Man(a1-6)]Man(b1-4)GlcNAc(b1-4)[Fuc(a1-6)]GlcNAc
# Procedure, shortened: as §1
# [6] = target: GlcNAc(b1-3)Gal(b1-4)GlcNAc(b1-6)[Gal(b1-3)]GalNAc
# Procedure, shortened: as §1
# [7] = target: GlcNAc(b1-3)Gal(b1-4)GlcNAc(b1-6)[GlcNAc(b1-3)]Gal(b1-4)GlcNAc
# Procedure, shortened: as §1
# [8] = target: GlcNAc(b1-4)Gal(b1-4)GlcNAc
# Procedure, shortened: as §1
# [9] = target: GlcNAc(b1-4)GlcNAc(b1-4)GlcNAc(b1-4)GlcNAc(b1-4)GlcNAc
# Procedure, shortened: as §1
# [10] = target: GlcNAc(b1-6)GalNAc
# Procedure, shortened: as §1
# [11] = target: Kdn(a2-3)Gal(b1-4)GlcNAc
# Procedure, shortened: as §1
# [12] = target: Man(a1-2)Man(a1-2)Man(a1-3)Man
# Procedure, shortened: as §1
# [13] = target: Man(a1-2)Man(a1-3)[Man(a1-2)Man(a1-6)]Man(a1-6)[Man(a1-2)Man(a1-2)Man(a1-3)]Man(b1-4)GlcNAc(b1-4)GlcNAc
# Procedure, shortened: as §1
# [14] = target: Man(a1-2)Man(a1-6)[Man(a1-3)]Man(a1-6)[Man(a1-2)Man(a1-2)Man(a1-3)]Man(b1-4)GlcNAc(b1-4)GlcNAc
# Procedure, shortened: as §1
# [15] = target: Neu5Ac(a2-3)Gal(b1-3)GalNAc(b1-3)Gal(a1-4)Gal(b1-4)Glc
# Procedure, shortened: as §1
# [16] = target: Neu5Ac(a2-3)Gal(b1-3)GlcNAc(b1-6)GalNAc
# Procedure, shortened: as §1
# [17] = target: Neu5Ac(a2-3)Gal(b1-3)GlcNAc6S
# Procedure, shortened: as §1
# [18] = target: Neu5Ac(a2-3)Gal(b1-4)GlcNAc(b1-3)Gal
# Procedure, shortened: as §1
# [19] = target: Neu5Ac(a2-3)Gal(b1-4)[Fuc(a1-3)]GlcNAc(b1-2)Man
# Procedure, shortened: as §1
# [20] = target: Neu5Ac(a2-3)Gal(b1-4)[Fuc(a1-3)]GlcNAc(b1-6)[Neu5Ac(a2-3)Gal(b1-3)]GalNAc
# Procedure, shortened: as §1
# [21] = target: Neu5Ac(a2-3)GalNAc
# Procedure, shortened: as §1
# [22] = target: Neu5Ac(a2-6)Gal
# Procedure, shortened: as §1
# [23] = target: Neu5Ac(a2-6)Gal(b1-4)GlcNAc(b1-2)[Neu5Ac(a2-6)Gal(b1-4)GlcNAc(b1-6)]Man(a1-6)[Neu5Ac(a2-6)Gal(b1-4)GlcNAc(b1-2)Man(a1-3)][GlcNAc(b1-4)]Man(b1-4)GlcNAc(b1-4)GlcNAc
# Procedure, shortened: as §1
# [24] = target: Neu5Ac(a2-6)Gal(b1-4)GlcNAc(b1-3)Gal(b1-4)GlcNAc(b1-2)Man(a1-3)[Neu5Ac(a2-6)Gal(b1-4)GlcNAc(b1-3)Gal(b1-4)GlcNAc(b1-2)Man(a1-6)]GalNAc
# Procedure, shortened: as §1
# [25] = target: Neu5Ac(a2-8)Neu5Ac(a2-3)Gal(b1-3)GalNAc(b1-4)[Neu5Ac(a2-3)]Gal(b1-4)Glc
# Procedure, shortened: as §1
# [26] = target: Neu5Ac(a2-8)Neu5Ac(a2-3)Gal(b1-3)GalNAc(b1-4)[Neu5Ac(a2-8)Neu5Ac(a2-3)]Gal(b1-4)Glc
# Procedure, shortened: as §1
# [27] = target: Neu5Gc(a2-6)Gal(b1-4)GlcNAc
# Procedure, shortened: as §1
# [28] = target: Neu5Gc(a2-8)Neu5Gc(a2-3)Gal(b1-4)GlcNAc
# Procedure, shortened: as §1
# [29] = target: Neu5Gc(a2-8)Neu5Gc(a2-3)Gal(b1-4)GlcNAc(b1-3)Gal(b1-4)GlcNAc
# Procedure, shortened: as §1
# [30] = target: Neu5Gc(a2-8)Neu5Gc(a2-6)Gal(b1-4)GlcNAc
# Procedure, shortened: as §1
binder,measurement,setting,value
"CBP21 (Serratia marcescens), O83009 (protein) MNKTSRTLLSLGLLSAAMFGVSQQANAHGYVESPASRAYQCKLQLNTQCGSVQYEPQSVEGLKGFPQAGPADGHIASADKSTFFELDQQTPTRWNKLNLKTGPNSFTWKLTARHSTTSWRYFITKPNWDASQPLTRASFDLTPFCQFNDGGAIPAAQVTHQCNIPADRSGSHVILAVWDIADTANAFYQAIDVNLSK",glycan array binding signal (z-score),[1],-1.64
same,glycan array binding signal (z-score),[2],0.503
same,glycan array binding signal (z-score),[3],-0.435
same,glycan array binding signal (z-score),[4],0.04
same,glycan array binding signal (z-score),[5],3.08
same,glycan array binding signal (z-score),[6],-0.256
same,glycan array binding signal (z-score),[7],-1.31
same,glycan array binding signal (z-score),[8],0.145
same,glycan array binding signal (z-score),[9],0.729
same,glycan array binding signal (z-score),[10],-0.697
same,glycan array binding signal (z-score),[11],-0.42
same,glycan array binding signal (z-score),[12],-0.437
same,glycan array binding signal (z-score),[13],2.53
same,glycan array binding signal (z-score),[14],0.074
same,glycan array binding signal (z-score),[15],1.24
same,glycan array binding signal (z-score),[16],0.458
same,glycan array binding signal (z-score),[17],-0.561
same,glycan array binding signal (z-score),[18],-0.019
same,glycan array binding signal (z-score),[19],-1.42
same,glycan array binding signal (z-score),[20],-0.314
same,glycan array binding signal (z-score),[21],-0.582
same,glycan array binding signal (z-score),[22],0.109
same,glycan array binding signal (z-score),[23],0.063
same,glycan array binding signal (z-score),[24],2.96
same,glycan array binding signal (z-score),[25],4
same,glycan array binding signal (z-score),[26],0.155
same,glycan array binding signal (z-score),[27],0.755
same,glycan array binding signal (z-score),[28],-0.788
same,glycan array binding signal (z-score),[29],0.62
same,glycan array binding signal (z-score),[30],0.37
